# Compounds with a hit are over-represented: about 21% of the library has one in this group of screens.
# CHX counter: counter-screen for Shiga toxin inhibitors: cycloheximide protein synthesis inhibition; cell reporter, cycloheximide protein synthesis inhibition counterscreen; max response, %; hit rate 12% among 300,000; in the data active = max response mostly above about 13%, no sharp cut-off; inactive = mostly below about 14%; also: read at 38.3 µM for the half of the compounds with a filed dose; 0% is about no effect
# Pf growth 96h: P. falciparum growth inhibition at 96 hour, primary screen for plastid delayed-death inhibitors; hit rate 6.9% among 320,000; Potency, µM (highest dose often 28.7 µM), for inactives: top-dose activity change, negative = inhibition, hits mostly inhibitors; AID 504834; P. falciparum luciferase reporter growth, 96 h; active = well fitted inhibition curve with a large enough effect; inconclusive = small, poorly fitted or top-dose-only effect, or another doubt; inactive = no such curve, though single readings can be large or run the other way; also: potency is read from the fitted curve at half-maximal effect; % is scaled to controls: 0 for no effect and ±100 for the full control effect
#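 Parasite growth measured via integrated firefly luciferase reporter in P. falciparum. Infected erythrocytes at 2% hematocrit, 0.05% parasitemia final were treated 96 hours at 37 C under 5% CO2, and luminescence was read.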
# Shiga toxin inh: inhibitors of Shiga toxin in Vero cells | hit rate 9.2% among 290,000 | Vero cells, Shiga toxin protein synthesis inhibition reporter | inhibition, % at 38.7 µM | AID 2315; in the data active = inhibition mostly above about 28%, no sharp cut-off; inactive = mostly below about 43%; also: 0% is about no effect
# NS1 inh: inhibitors of influenza NS1 protein function. hit rate 0.4% among 270,000. Potency, µM (titrated, usually from 46.1 µM), for inactives: at the highest dose activity, positive = more growth; also: potency is read from the fitted curve at half-maximal effect; actives are rising curves; nearly all actives have a fitted effect of over 50% in size
#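 A cell-based growth assay was used: compounds that relieve NS1-induced slow growth of budding yeast raise OD600. Assay medium was yeast nitrogen base with ammonium sulphate and -URA supplement, pH 6.0, with 2% galactose.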
# Pf growth 48h: inhibits P. falciparum growth in the first generation, 48 h. Potency, µM (top dose mostly 28.7 µM), inactives show at the top dose activity change, negative = inhibition, actives largely listed as inhibitors. AID 504832. P. falciparum luciferase growth in erythrocytes, 48 h. hit rate 5.9% among 310,000; active = well fitted inhibition curve with a large enough effect; inconclusive = small, poorly fitted or top-dose-only effect, or another doubt; inactive = no such curve, though single readings can be large or run the other way; also: potency is read from the fitted curve at half-maximal effect; % is scaled to controls: 0 for no effect and ±100 for the full control effect
#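 Luciferase-expressing parasites in RBCs, 2% Hct / 0.1% parasitemia final; RPMI 1640 + 0.5% Albumax; 37 C, 5% CO2, one generation; luminescence read-out, lower signal = inhibition.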
# SARS PLpro yeast: SARS-CoV PLP inhibition in yeast. Potency, µM (titrated, usually from 32.9 µM), inactives show top-dose activity, positive = growth rescue, usual class: activators. AID 485353. hit rate 0.19% among 330,000. S. cerevisiae expressing SARS-CoV PLpro, growth rescue; also: potency is read from the fitted curve at half-maximal effect; 0% is about no effect; nearly all actives have a fitted effect of over 55% in size
# * hit, by the source's call; i = inactive; ? = inconclusive; . = not tested or not shown. Unless noted, calls follow the shape of the full dose curve.
SMILES,CHX counter,Pf growth 96h,Shiga toxin inh,NS1 inh,Pf growth 48h,SARS PLpro yeast
CN(c1ccccc1)S(=O)(=O)c1cccc(C(=O)Nc2ccc(N3CCOCC3)cc2)c1,.,?,.,.,?,0%
CCCn1cc(S(=O)(=O)CC(=O)Nc2ccc(OCC)cc2)c2ccccc21,-1,20%,-11,-20%,13µM*,-5%
C[C@H](CO)N1C[C@H](C)[C@@H](CN(C)S(=O)(=O)c2cccs2)Oc2c(NS(=O)(=O)c3ccc(F)cc3)cccc2C1=O,.,.,.,.,.,0%
C#C[C@]1(O)CC[C@@H]2[C@H]3CCC4=CC(=O)CC[C@H]4[C@H]3C(=C)C[C@@]21CC,.,-89%,.,.,-49%,.
Cc1ccc(C(=O)NCCCc2ccccc2)s1,53*,?,134*,5%,?,0%
CC(C)(C)C(=O)Nc1nc2c(s1)CN(Cc1ccccc1)CC2,44*,?,67*,0%,?,1%
CC(C)OP(=O)(OC(C)C)C1(O)C(=O)Nc2ccccc21 (stereo not given),-4,2.6µM*,-8,11%,-1%,-1%
CC(=O)c1ccc(OC(=O)N(C)c2ccccc2)cc1,36*,0%,66*,-4%,60%,-3%
N#Cc1cc(-c2ccccc2)cnc1Sc1ccccc1,27*,41%,55*,11%,30%,-6%
COC(=O)c1ccccc1NC(=O)c1cc2ncc(Br)cn2n1,-3,20%,-3,-4%,12%,.
COc1cccc2cc(C(=O)N3CCN(c4ccccn4)CC3)c(=O)oc12,32*,.,35,8%,18%,6%
CC(CNC(=O)Cn1ccc(N)nc1=O)c1ccccc1 (stereo not given),.,-2%,.,.,9%,2%
Cn1c2ccccc2c(=O)c2c(=O)n(Cc3ccccc3)c(-c3ccc(F)cc3)nc21,-2,5.2µM*,-11,4%,?,0%
CCOc1ccc(N2C(=O)CC(NCCNc3ccc([N+](=O)[O-])cn3)C2=O)cc1 (stereo not given),-4,0.83µM*,-2,10%,3%,-5%
CCOC(=O)c1c(C)nc(C(Cl)(Cl)Cl)nc1N,18*,140%,56*,-9%,13µM*,0%
COC(=O)c1[nH]c2ccc(Cl)cc2c1NC(=O)CN1CCC(C(N)=O)CC1,-7,?,-9,0%,12µM*,3%
COc1cccc(-c2csc(N3CCN(Cc4ccccc4)CC3)n2)c1,18*,.,32,-15%,?,?
COc1ccc(CCNC(=O)c2ccc(CN3CCC(Cc4ccccc4)CC3)cc2)cc1,7,?,-3,10%,?,-2%
CC(=O)N(Nc1ccccc1)c1ccccc1,-7,365%,-7,8%,8%,2%
Oc1ccc(-c2nc3ncccn3c2Nc2ccc3c(c2)OCCO3)cc1,15,?,36,-31%,.,4%
COc1cccc(C(=O)/C=C/Nc2ccc(S(=O)(=O)Nc3onc(C)c3C)cc2)c1,44*,2%,63*,-38%,38%,26%
CCOC(=O)c1snc(C(=O)NC2CCCCC2)c1N,24*,.,161*,-109%,90%,-5%
Cc1nnsc1S(=O)(=O)Cc1ccccc1C(F)(F)F,-2,?,-15,.,2%,-2%
Fc1c(F)c(C(F)(F)F)c(F)c(F)c1N/N=C\c1cccs1,-1,.,-20,-9%,?,-7%
Cn1c(NC(=O)c2ccc(Cl)cc2Cl)cc(=O)n(C)c1=O,-5,?,18,-2%,.,1%
SMILES,CHX counter,Pf growth 96h,Shiga toxin inh,NS1 inh,Pf growth 48h,SARS PLpro yeast
COc1ccccc1C(=O)NCCC(=O)N1CCN(S(=O)(=O)c2ccccc2C(F)(F)F)CC1,.,?,.,.,?,-1%
CCC(C)c1ccccc1N1CC(C(=O)N2CCN(S(=O)(=O)c3ccccc3Br)CC2)CC1=O (stereo not given),.,12µM*,.,.,?,3%
N#CC1(Cc2ccccc2Cl)c2ccccc2C=CN1C(=O)c1ccccc1 (stereo not given),2,.,-8,7%,?,-15%
COc1ccc(N2C(=O)CC(NCCNc3ccc([N+](=O)[O-])cn3)C2=O)cc1 (stereo not given),-1,107%,-9,7%,-6%,-12%
O=C(c1cc2ccccc2oc1=O)N1CCN(C(=O)C2CCCO2)CC1 (stereo not given),1,-16%,12,4%,-9%,4%
COCCCn1c(=O)c2sccc2n2c(CCCC(=O)N3CCN(c4ccccn4)CC3)nnc12,-1,46%,3,10%,?,23%
O=C(N=C1SCC(=O)N1c1ccccc1Cl)c1ccccc1,35*,?,73*,.,150%,0%
C(=N\n1cnnc1)/c1ccc(OCc2ccccc2)cc1,24*,31%,62,-202%,?,-8%
Cc1noc(NS(=O)(=O)c2ccc(N/C=C\C(=O)c3ccc4c(c3)OCO4)cc2)c1C,37*,?,72*,-219%,51%,-33%
Cc1c(O)ccc(-c2n[nH]c(C(=O)O)c2-c2nc3ccccc3s2)c1O,23*,64%,59*,14%,47%,-1%
CCOC(=O)c1c(C)[nH]c(C(=O)Cn2c(=O)oc3ccccc32)c1C,30*,28%,16,-4%,6%,-10%
Cc1nn(C)c(C)c1S(=O)(=O)N1CCC(C(=O)NC2CCCCC2)CC1,-4,9.3µM*,9,-5%,5%,3%
CCOC(=O)c1ccc(NC(=O)Cn2cnc(S(=O)(=O)N3CCCC3)c2)cc1,-9,?,4,-9%,3%,6%
CCCCC(=O)Nc1cc(C)c(NC(=O)c2cccs2)cn1,-2,47%,-19,1%,5%,0%
O=C(Nc1ccc(S(=O)(=O)Nc2cnc3ccccc3n2)cc1)c1cccc(OC(F)F)c1,-6,17%,-7,3%,18%,1%
O=C(CSC1=NCCS1)N1CCN(c2ccc(Cl)cc2)CC1,-3,13%,-23,-10%,1%,4%
CCOC(=O)N1CCN(c2nc(-c3ccc(Cl)cc3)cs2)CC1,36*,?,46*,5%,15%,-5%
CC1COC(C)(CC(=O)NN2C(=O)c3ccccc3C2=O)O1 (stereo not given),-2,2.6µM*,-12,3%,28%,0%
COCCN(Cc1ccccc1)C(=O)C1CCN(S(=O)(=O)c2ccc3c(c2)OCCO3)CC1,.,12µM*,.,.,?,1%
